These results are taken from PubChem BioAssay.

For part of these data: Results with a measured potency or affinity are listed apart. Calls of active or inactive are those of the source.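 The calls were made as follows, unless noted: active = fitted half-maximal concentration within 10 nM to 100 µM, steepness 0.5 to 2, significant signal drop, low assay interference; inactive = the rest.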

In assay [1] the target is Cell division control protein 42 homolog (Homo sapiens) (UniProt P60953). The experiment in a line: activated mutant Cdc42 GTP-binding inhibitors, dose response, biochemical, multiplex bead flow cytometry, Bodipy-FL-GTP (AID 1333;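 active = fitted half-maximal concentration within the tested dose range, moderate curve steepness, a statistically real signal drop, and little compound fluorescence or tag-binding interference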). Background: A flow cytometer gives signals particle by particle.
Sequence of Cell division control protein 42 homolog (Homo sapiens) (P60953 whole entry, looked up): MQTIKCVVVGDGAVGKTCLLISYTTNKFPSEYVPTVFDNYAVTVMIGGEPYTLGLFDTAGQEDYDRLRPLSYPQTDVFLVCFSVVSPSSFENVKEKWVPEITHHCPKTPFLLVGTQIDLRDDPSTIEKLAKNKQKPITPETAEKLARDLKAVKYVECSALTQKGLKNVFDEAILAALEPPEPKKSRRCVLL
Assay [2] has the same target. The experiment in a line: wildtype Cdc42 GTP-binding inhibitors, dose response, biochemical, multiplex bead flow cytometry, Bodipy-FL-GTP (AID 1334;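 active = fitted half-maximal concentration within the tested range, moderate curve steepness, significant signal drop, and little compound fluorescence or bead-linkage interference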). As to conditions: bead-based flow cytometry, Bodipy-FL-GTP binding to GST-Cdc42; at 100 µM (top of the series) unless noted.
Assay [3] addresses GTPase HRas (Homo sapiens) (UniProt P01112). The experiment in a line: inhibitors of GTP binding to wildtype Ras, dose response, biochemical, multiplex bead flow cytometry (AID 1335). As to conditions: bead-based flow cytometry, Bodipy-GTP binding to GST-Ras; at 100 µM (top of the series) unless noted.
For assay [4], the system named is Ras-related protein Rab-7a (dog), GTP binding. The experiment in a line: Rab7 GTP binding inhibitors, potency, dose response, biochemical, wildtype, multiplex bead flow cytometry (AID 1336; call rule not given here).
The target in assay [5] is Ras-related C3 botulinum toxin substrate 1 (Homo sapiens) (UniProt P63000). The experiment in a line: wildtype Rac1 GTP binding inhibitors, dose response, biochemical, multiplex bead flow cytometry (AID 1340;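 active = dose curve with midpoint inside tested range, moderate steepness, plateau gap beyond fit error, low compound glow and bead-link interference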). To be noted: GST-Rac1 beads, Bodipy-FL-GTP binding; at 100 µM (top of the series) unless noted.
The target of assay [6] is GTPase HRas (Homo sapiens) (UniProt P01112). The experiment in a line: activated Ras mutant GTP binding inhibitors, dose response, biochemical, multiplex bead flow cytometry (AID 1341;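 active = dose-response curve with midpoint inside the tested range, moderate steepness, significant amplitude and little compound fluorescence or bead-attachment interference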;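 also: GST-tagged constitutively activated Ras mutant immobilized on beads and multiplexed with other GTPases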).
Sequence of GTPase HRas (Homo sapiens) (P01112 whole entry, looked up): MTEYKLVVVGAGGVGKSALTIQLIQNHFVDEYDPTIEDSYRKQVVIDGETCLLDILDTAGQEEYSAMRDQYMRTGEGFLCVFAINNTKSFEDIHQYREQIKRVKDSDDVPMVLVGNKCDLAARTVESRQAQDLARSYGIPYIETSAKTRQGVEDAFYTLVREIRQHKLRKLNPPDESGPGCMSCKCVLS

With `O=C(CCc1ccccn1)N1CCCC(CNS(=O)(=O)c2cccs2)C1` (stereo not given), the result in assay [1], in assay [4] and in assay [6] was inactive. The molecule further showed a fluorescence, percent of control (lower = inhibition) in assay [2] of 36.9%. This molecule also gave a GTP binding, percent of control in assay [3] of 82.7%. For the same molecule, the GTP binding signal, raw median fluorescence (lower = inhibition) (MCF (arbitrary fluorescence units)) in assay [5] was found to be 279.

As for `COc1ccc(NC(=S)N(CCN(C)C)C(C)c2ccco2)cc1Cl` (stereo not given), the call in assay [1], in assay [4] and in assay [6] was inactive. In assay [2], the fluorescence, percent of control (lower = inhibition) was 49.2%. The molecule further had a GTP binding, percent of control in assay [3] of 60.4%. The molecule also yielded a GTP binding signal, raw median fluorescence (lower = inhibition) (MCF (arbitrary fluorescence units)) in assay [5] of 210.

Consider `CCN1/C(=C/c2ccc3cc(C)ccc3[n+]2C)Sc2ccc3sccc3c21`, for which the outcome in assay [1], in assay [4] and in assay [6] was inactive. In assay [2], this molecule displayed a fluorescence, percent of control (lower = inhibition) of 41.6%. In assay [3], this molecule displayed a GTP binding, percent of control of 74.4%. The molecule also returned a GTP binding signal, raw median fluorescence (lower = inhibition) (MCF (arbitrary fluorescence units)) in assay [5] of 263.

Take `Cc1cc(-c2n[nH]c(=S)n2/N=C/c2cc([N+](=O)[O-])ccc2Cl)n[nH]1`: the result in assay [1], in assay [4] and in assay [6] was inactive. The molecule further yielded a fluorescence, percent of control (lower = inhibition) in assay [2] of 40.4%. The molecule also displayed a GTP binding, percent of control in assay [3] of 54.8%. In assay [5], this molecule yielded a GTP binding signal, raw median fluorescence (lower = inhibition) (MCF (arbitrary fluorescence units)) of 105.

As for `O=C(O)C1(NCc2ccccc2Cl)CCCCC1`, the molecule was classed as inactive in assay [1], in assay [4] and in assay [6]. Besides, the fluorescence, percent of control (lower = inhibition) in assay [2] was found to be 66%. This molecule returned a GTP binding, percent of control in assay [3] of 91.3%. The molecule further displayed a GTP binding signal, raw median fluorescence (lower = inhibition) (MCF (arbitrary fluorescence units)) in assay [5] of 34.5.

For the molecule `Cc1cccc(OCCSc2nc3ccccc3n2CC(=O)O)c1C`, the molecule was classed as inactive in assay [1], in assay [4] and in assay [6]. In addition, the fluorescence, percent of control (lower = inhibition) in assay [2] was determined as 58.6%. The molecule further registered a GTP binding, percent of control in assay [3] of 87.7%. This molecule showed a GTP binding signal, raw median fluorescence (lower = inhibition) (MCF (arbitrary fluorescence units)) in assay [5] of 30.5.

For `Cc1cccc(C)c1CCOc1ncccc1C(=O)O`, the molecule was called inactive in assay [1], in assay [4] and in assay [6]. In addition, in assay [2], the fluorescence, percent of control (lower = inhibition) came to 80.3%. In assay [3], this molecule returned a GTP binding, percent of control of 251%. Besides, the GTP binding signal, raw median fluorescence (lower = inhibition) (MCF (arbitrary fluorescence units)) in assay [5] stood at 70.2.

For the molecule `Cc1ccn2c(NCc3ccc4c(c3)OCO4)c(-c3ccc(O)cc3)nc2c1`, the molecule was classed as inactive in assay [1], in assay [4] and in assay [6]. The molecule also showed a fluorescence, percent of control (lower = inhibition) in assay [2] of 60.4%. This molecule also returned a GTP binding, percent of control in assay [3] of 75%. Also, the GTP binding signal, raw median fluorescence (lower = inhibition) (MCF (arbitrary fluorescence units)) in assay [5] stood at 0.

Turning to `O=C(Oc1c(Br)cc(C(=S)N2CCOCC2)cc1Br)c1ccc(Cl)cc1`, the molecule was classed as inactive in assay [1], in assay [4] and in assay [6]. The same molecule yielded a fluorescence, percent of control (lower = inhibition) in assay [2] of 29.7%. This molecule registered a GTP binding, percent of control in assay [3] of 85%. In addition, the GTP binding signal, raw median fluorescence (lower = inhibition) (MCF (arbitrary fluorescence units)) in assay [5] came to 217.

On to `Nc1nc(CN2CCN(c3ccccc3F)CC2)nc(N2CCCc3ccccc32)n1`, for which the result in assay [1], in assay [4] and in assay [6] was inactive. Also, the fluorescence, percent of control (lower = inhibition) in assay [2] worked out at 28.5%. Further, the GTP binding, percent of control in assay [3] worked out at 69.6%. The molecule also returned a GTP binding signal, raw median fluorescence (lower = inhibition) (MCF (arbitrary fluorescence units)) in assay [5] of 210.

As for `CC(C)CCNC(=O)CN(CCN1CCOCC1)C(=O)Cn1nnc(-c2ccc(F)cc2)n1`, the call in assay [1], in assay [4] and in assay [6] was inactive. Moreover, the fluorescence, percent of control (lower = inhibition) in assay [2] turned out to be 97.1%. In assay [3], this molecule yielded a GTP binding, percent of control of 162%. In assay [5], this molecule came in with a GTP binding signal, raw median fluorescence (lower = inhibition) (MCF (arbitrary fluorescence units)) of 188.

Regarding `CCOC(=O)N1CCN(/C=C(\C#N)c2nc3ccccc3s2)CC1`, the molecule was called inactive in assay [1], in assay [4] and in assay [6]. Further, the fluorescence, percent of control (lower = inhibition) in assay [2] was found to be 80.8%. The GTP binding, percent of control in assay [3] was 92.3%. In assay [5], this molecule gave a GTP binding signal, raw median fluorescence (lower = inhibition) (MCF (arbitrary fluorescence units)) of 240.

Take `Nc1c(S(=O)(=O)c2ccccc2)c2nc3ccccc3nc2n1C1CC1`: the result in assay [1], in assay [4] and in assay [6] was inactive. Also, the fluorescence, percent of control (lower = inhibition) in assay [2] amounted to 33.3%. In assay [3], this molecule came in with a GTP binding, percent of control of 80%. Further, in assay [5], the GTP binding signal, raw median fluorescence (lower = inhibition) (MCF (arbitrary fluorescence units)) came out at 196.

In the case of `Cc1cc(C(=O)O)sc1CNc1ccc(Cl)cc1`, the molecule was called inactive in assay [1], in assay [4] and in assay [6]. This molecule also yielded a fluorescence, percent of control (lower = inhibition) in assay [2] of 63.1%. Further, the GTP binding, percent of control in assay [3] stood at 88.6%. The GTP binding signal, raw median fluorescence (lower = inhibition) (MCF (arbitrary fluorescence units)) in assay [5] was found to be 34.7.

`Cc1ccc(-c2csc3nc4c5ccccc5c(NCCCN(C)C)nn4c(=O)c23)cc1`: the result in assay [1], in assay [4] and in assay [6] was inactive. Besides, the fluorescence, percent of control (lower = inhibition) in assay [2] stood at 61.7%. The GTP binding, percent of control in assay [3] stood at 96.5%. Moreover, the GTP binding signal, raw median fluorescence (lower = inhibition) (MCF (arbitrary fluorescence units)) in assay [5] amounted to 192.
